This is a sample that favours compounds with a hit; in the whole collection about 1.9% have one here.
MLL CXXC-DNA inh: qHTS Fluorescence Polarization Assay for Inhibitors of MLL CXXC domain - DNA interaction. actives 0.037% (n = 290,000). MLL-CXXC / FITC-HOXA9 DNA fluorescence polarization. AID 2662, 2010. Potency, µM (top dose mostly 115 µM), for inactives: at the top dose activity change, negative = inhibition, most hits filed as inhibitors; active means well fitted inhibition curve with a large enough effect in the polarisation, with a control signal flat, not every such curve was filed as active; inconclusive means small, poorly fitted or top-dose-only effect, or effect the other way, or a change in a side signal; inactive means no such curve, though single readings can be large or run the other way; the % refers to the polarisation; further: potency means the concentration at half of the fitted maximal effect
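Purified MLL-CXXC (added from a 7 uM solution) was preincubated 5 min at ambient with pinned compounds in 50 mM Tris-HCl pH 7.5, 50 mM NaCl, 1 mM DTT, 0.05% BSA. Fluorescein-labeled HOX-A9 DNA (50 nM solution) followed, 30 min, then polarization read.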
Menin-MLL FL inh: qHTS Assay for Inhibitors Targeting the Menin-MLL Interaction in MLL Related Leukemias: Competition With Fluorescein Labeled MLL-derived Peptide; Fluorescence polarization, fluorescein-MLL peptide displacement from menin; FP activity change, % at 61.4 µM; 290,000 tested, under 10 active; AID 1766, 2009; active means well fitted curve in the direction sought with a large enough effect in the polarisation, not every such curve was filed as active; inconclusive means small, poorly fitted or top-dose-only effect, or effect the other way, or a change in a side signal; inactive means no such curve, though single readings can be large or run the other way; the % refers to the polarisation; further: % of control where 0% means no effect
ClpP mod: qHTS Assay for Activators of ClpP; ATP-dependent Clp protease proteolytic subunit (Bacillus subtilis (strain 168)), P80244; purified B. subtilis ClpP, FRET peptide cleavage, 20 min; Potency, µM (highest dose often 57.5 µM), for inactives: at the highest dose activity change, negative = active; actives 1.9% (n = 340,000); AID 651965, 2013; active means well fitted falling curve with a large enough effect; inconclusive means small, poorly fitted or top-dose-only effect; inactive means no such curve, though single readings can be large or run the other way; further: potency means the concentration at half of the fitted maximal effect; the source files actives as falling curves though it sought activators and does not explain the sign; nearly all actives have a fitted effect of over 65% in size
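Buffer: 100 mM Tris/HCl pH8, 100 mM KCl, 0.05% low protease BSA, 2.5% glycerol, 0.01% Tween-20. ClpP 10 microg/mL final; 20 min RT; delta FRET normalized to ADEP and DMSO controls.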
Epigenetic reg: Quantitative High-Throughput Screen for Regulators of Epigenetic Control. murine LDR cells, GFP reporter derepression, 30 h. Potency, µM (top dose mostly 53.9 µM), for inactives: at the highest dose GFP activation, actives largely listed as activators. actives 0.2% (n = 280,000). AID 1865, 2009; active means well fitted activation curve with a large enough effect; inconclusive means small, poorly fitted or top-dose-only effect; further: potency means the concentration at half of the fitted maximal effect; % of control where 0% means no effect; nearly all actives have a fitted effect of over 60% in size
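Derepression of a silenced CMV-GFP reporter in murine LDR cells is scored by enumerating GFP-positive cells with a laser-scanning microplate cytometer after 30 hours of treatment at 37 C.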
PINK1 modulator: A Quantitative High throughput Screen to Identify Chemical Modulators of PINK1 Expression | PINK1 immunofluorescence, high-content cytometry, 24 h | Potency, µM (top dose mostly 76.6 µM), inactives show at the highest dose activation (PINK1 increase), most hits filed as activators | actives 0.2% (n = 410,000) | AID 624263, 2012; active means well fitted activation curve with a large enough effect; inconclusive means small, poorly fitted or top-dose-only effect; cell line not stated here; further: potency means the concentration at half of the fitted maximal effect; % of control where 0% means no effect; nearly all actives have a fitted effect of over 65% in size
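Measures PINK1 amount and localization on or inside mitochondria by immunofluorescence. Stable cells get compounds at 5 concentrations for 24 hours before fixation and staining; CCCP controls included.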
Menin MLL FP TR: qHTS Assay for Inhibitors Targeting the Menin-MLL Interaction in MLL Related Leukemias: Competition With Texas Red Labeled MLL-derived Mutant Peptide; Menin + Texas Red MLL mutant peptide, fluorescence polarization; actives 0.23% (n = 270,000); Potency, µM (titrated, usually from 61.6 µM), for the others: at the top dose FP activity change, negative = inhibition, actives largely listed as inhibitors; active means well fitted inhibition curve with a large enough effect in the polarisation, with a control signal flat, not every such curve was filed as active; inconclusive means small, poorly fitted or top-dose-only effect, or effect the other way, or a change in a side signal; inactive means no such curve, though single readings can be large or run the other way; the % refers to the polarisation; further: potency means the concentration at half of the fitted maximal effect; % of control where 0% means no effect
Target sequence (O00255 whole entry, looked up): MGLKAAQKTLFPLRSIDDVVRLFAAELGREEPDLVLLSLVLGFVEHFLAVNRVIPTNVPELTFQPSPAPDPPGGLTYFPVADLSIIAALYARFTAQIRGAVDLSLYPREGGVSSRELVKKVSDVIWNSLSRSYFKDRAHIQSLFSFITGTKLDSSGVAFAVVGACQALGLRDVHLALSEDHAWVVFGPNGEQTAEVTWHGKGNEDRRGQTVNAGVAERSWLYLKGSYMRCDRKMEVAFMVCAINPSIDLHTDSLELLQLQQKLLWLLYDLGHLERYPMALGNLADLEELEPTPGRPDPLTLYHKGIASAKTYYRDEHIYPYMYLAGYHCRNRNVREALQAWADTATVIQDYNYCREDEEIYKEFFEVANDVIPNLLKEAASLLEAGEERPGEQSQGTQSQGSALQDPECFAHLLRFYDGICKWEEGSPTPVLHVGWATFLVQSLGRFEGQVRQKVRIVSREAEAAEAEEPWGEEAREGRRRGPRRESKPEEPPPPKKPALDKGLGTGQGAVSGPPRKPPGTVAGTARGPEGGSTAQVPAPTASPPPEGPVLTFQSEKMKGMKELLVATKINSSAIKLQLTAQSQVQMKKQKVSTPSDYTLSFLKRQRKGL
* = called active by the depositor; [ ] = remark or other dose.

Results for Cc1cccc2c1=NC(=O)/C(=C/c1c(O)[nH]c(=O)[nH]c1=O)C=2 ?
MLL CXXC-DNA inh: 0%; Menin-MLL FL inh: 3; ClpP mod: 13µM*; Epigenetic reg: -1%; PINK1 modulator: -1%; Menin MLL FP TR: 8%

Results for Cc1cnc(NC(=O)CN2CCCCC2)s1 ?
MLL CXXC-DNA inh: -1%; Menin-MLL FL inh: -1; ClpP mod: 14µM*; PINK1 modulator: 2%; Menin MLL FP TR: 1%

Results for CCCNC(=O)c1c(N)n(CC2CCCO2)c2nc3ccccc3nc12 (centres undefined) ?
MLL CXXC-DNA inh: -12%; Menin-MLL FL inh: 5; ClpP mod: 18µM*; Epigenetic reg: -1%; PINK1 modulator: -1%; Menin MLL FP TR: 5%

What do the screens show for `CN(C)c1ccc(/C=C/C=C/c2sc3ccccc3[n+]2C)cc1`?
MLL CXXC-DNA inh: -21%; Menin-MLL FL inh: 20; Epigenetic reg: 2%; PINK1 modulator: 5µM*

How did C=C1CCC(O)C/C1=C/C=C1\CCC[C@]2(C)[C@@H]([C@H](C)CCCC(C)C)CC[C@@H]12 (some centres undefined) do in these assays?
Menin-MLL FL inh: 5; Menin MLL FP TR: inconclusive

Results for CCCCOCCCn1c(N)c(C(=O)OCCOC)c2nc3ccccc3nc21 ?
MLL CXXC-DNA inh: 28%; Menin-MLL FL inh: 8; ClpP mod: 2%; Epigenetic reg: 4%; PINK1 modulator: 5%; Menin MLL FP TR: 28µM*

Results for CCOC(=O)N1CC(C)N(/[N+]([O-])=N/Oc2ccc([N+](=O)[O-])cc2[N+](=O)[O-])CC1C (centres undefined) ?
Menin-MLL FL inh: -9; Menin MLL FP TR: inconclusive

How did CC(C)CCCC(C)C1CCC2C3C(=O)C=C4CC(O)CC[C@@]4(C)C3CC[C@@]12C (some centres undefined) do in these assays?
Menin-MLL FL inh: -4; Epigenetic reg: -1%; PINK1 modulator: 2%; Menin MLL FP TR: inconclusive

What do the screens show for `CNC(=O)Oc1ccc2c(c1)C1(C)CCN(C)C1N2C` (centres undefined)?
Menin-MLL FL inh: -13; Epigenetic reg: 3%; Menin MLL FP TR: -2%[24.8 µM]

Results for CCN(CC)c1ccc(CC2C(=O)N(C)C(=O)N(C)C2=O)cc1 ?
MLL CXXC-DNA inh: 18%; Menin-MLL FL inh: inconclusive; ClpP mod: 8.9µM*; Epigenetic reg: 2%; PINK1 modulator: 1%; Menin MLL FP TR: inconclusive

What do the screens show for `CCCCn1c(O)c(/C=C2\C=Nc3ccccc32)c(=O)[nH]c1=O`?
MLL CXXC-DNA inh: 25%; Menin-MLL FL inh: inconclusive; PINK1 modulator: 1%; Menin MLL FP TR: inconclusive

What do the screens show for `O=C(Nc1ccc(F)cc1F)c1cccnc1Oc1cccc(C(F)(F)F)c1`?
MLL CXXC-DNA inh: 1%; Menin-MLL FL inh: -1; ClpP mod: 69%; Epigenetic reg: -2%; PINK1 modulator: 8%[38.3 µM]; Menin MLL FP TR: 32µM*

Results for Nc1c(C(=O)NCc2ccco2)c2nc3ccccc3nc2n1Cc1ccc(F)cc1 ?
MLL CXXC-DNA inh: 12%; Menin-MLL FL inh: 8; ClpP mod: 28µM*; Epigenetic reg: 13%; PINK1 modulator: 12%; Menin MLL FP TR: 14%

How did O=C(Nc1ccc2nc(SCC(=O)N3CCCc4ccccc43)sc2c1)c1ccccc1F do in these assays?
ClpP mod: 18µM*; Epigenetic reg: 8%; PINK1 modulator: 1%

Results for Cc1cccc(N2C(=O)/C(=C/N3CCN(C(=O)c4ccco4)CC3)C(=O)NC2=S)c1 ?
MLL CXXC-DNA inh: 8%; Menin-MLL FL inh: 12; ClpP mod: 16µM*; Epigenetic reg: -1%; PINK1 modulator: -1%; Menin MLL FP TR: 2%

How did COCCOC(=O)c1c(N)n(Cc2ccccc2)c2nc3ccccc3nc12 do in these assays?
MLL CXXC-DNA inh: -1%; Menin-MLL FL inh: -2; ClpP mod: 70%; Epigenetic reg: -1%; PINK1 modulator: 0%; Menin MLL FP TR: 0%

How did CCCCNC(=O)OC(C)CNC(=O)Oc1cccc(C)c1 (centres undefined) do in these assays?
MLL CXXC-DNA inh: -2%; Menin-MLL FL inh: -1; ClpP mod: 0%; Epigenetic reg: 0%; PINK1 modulator: -2%; Menin MLL FP TR: 21%

How did Oc1ccc(-[n+]2c(-c3ccccc3)cc(-c3ccccc3)cc2-c2ccccc2)cc1 do in these assays?
ClpP mod: 3%; PINK1 modulator: inconclusive

Results for Cc1cc(C(C#N)c2ccc(Cl)cc2)c(Cl)cc1NC(=O)c1cc(I)cc(I)c1O (centres undefined) ?
MLL CXXC-DNA inh: inconclusive; Menin-MLL FL inh: inconclusive; ClpP mod: -1%; PINK1 modulator: 14µM*; Menin MLL FP TR: inconclusive

What do the screens show for `Nc1ccccc1C(=O)OCC(=O)Nc1ccc(Br)cc1F`?
MLL CXXC-DNA inh: 14%; Menin-MLL FL inh: 2; ClpP mod: 28µM*; Epigenetic reg: 0%; PINK1 modulator: 3%[38.3 µM]; Menin MLL FP TR: -13%

How did COc1ccc(Cn2c(N)c(C(=O)NCc3ccco3)c3nc4ccccc4nc32)cc1 do in these assays?
MLL CXXC-DNA inh: -1%; Menin-MLL FL inh: inconclusive; ClpP mod: 32µM*; Epigenetic reg: 3%; PINK1 modulator: 8%; Menin MLL FP TR: inconclusive

What do the screens show for `CCc1ccc(-n2c(=O)c3sc4ccccc4c3n(CC(=O)NC3CCCC3)c2=O)cc1`?
ClpP mod: 5%; Epigenetic reg: inconclusive; PINK1 modulator: 5%

How did CC(C)CCOP(=O)(c1ccc(N(C)C)cc1)C(O)c1c(Cl)cccc1Cl (centres undefined) do in these assays?
MLL CXXC-DNA inh: 2%; Menin-MLL FL inh: 4; ClpP mod: -3%; PINK1 modulator: -1%; Menin MLL FP TR: inconclusive

Results for c1cc[n+]2c(c1)-c1cccc[n+]1CC2 ?
Menin-MLL FL inh: inconclusive; Menin MLL FP TR: -19%

How did COC(=O)CSc1nc2sc3c(c2c(=O)n1C1CCCCC1)CCN(C)C3 do in these assays?
MLL CXXC-DNA inh: 37%; Menin-MLL FL inh: inconclusive; Epigenetic reg: 1%; Menin MLL FP TR: -21%

From PubChem BioAssay
